Hits are enriched below; roughly 2.4% of the tested compounds scored in any of these assays.
EP2 modulator = modulators of human EP2 prostaglandin E2 receptor; induction, % at 25 µM; AID 940; 260,000 compounds, 0.83% hits; EP2-expressing cells, cAMP HTRF FRET, PGE2 co-stimulation;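 active = compounds whose cAMP rise, as percent of the full-agonist control response, exceeds 60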;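 also: rat C6 glioma line stably carrying human EP2 under a CMV promoter; the protocol text gives 20 µM as final concentration; 100% = response of wells given 1 µM PGE2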
S1P4 ag = agonists of human S1P4 receptor; S1P4-expressing cell line, agonist reporter assay; AID 1509; 220,000 compounds, 0.35% hits; activation, % at 4.98 µM; in the data active = activation above about 11%;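 also: 0% = DMSO vehicle and 100% = reference agonist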
Target sequence (O95977 whole entry, looked up): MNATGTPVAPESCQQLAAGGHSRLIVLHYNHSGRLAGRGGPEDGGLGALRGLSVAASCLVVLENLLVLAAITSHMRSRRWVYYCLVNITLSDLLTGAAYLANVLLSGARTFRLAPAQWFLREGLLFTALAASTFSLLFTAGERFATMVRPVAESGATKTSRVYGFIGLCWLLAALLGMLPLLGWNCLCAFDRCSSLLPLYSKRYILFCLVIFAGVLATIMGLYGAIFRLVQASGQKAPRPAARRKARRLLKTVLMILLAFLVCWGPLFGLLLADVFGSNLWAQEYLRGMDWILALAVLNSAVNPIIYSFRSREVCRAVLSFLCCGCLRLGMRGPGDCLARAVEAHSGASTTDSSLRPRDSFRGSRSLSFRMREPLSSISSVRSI
S1P3 antagonist = blocks the human S1P3 receptor. Q99500. CHO S1P3 NFAT-BLA reporter, FRET fluorescence, antagonist mode. inhibition, % at 4.98 µM. 170,000 compounds, 0.27% hits. AID 485;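 active = inhibition above the plate cutoff, the mean inhibition of test wells on that plate plus 3 SD, cut at about 28% in these data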;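 also: cells challenged with S1P at its EC80 of 0.8 µM; blue over green emission ratio from cleaved BLA substrate after 4 h stimulation; 0% = S1P-stimulated wells and 100% = unstimulated DMSO-only wells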
EP2 antag = blocks the human prostaglandin E2 receptor EP2 | P43116 | inhibition, % at 25 µM | 260,000 compounds, 0.52% hits | C6 glioma cells expressing human EP2, cAMP TR-FRET; cells stimulated with saturating PGE2;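 active = percent inhibition above 40 after rounding to a whole number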;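 also: rat C6 glioma host cells with rolipram phosphodiesterase inhibitor present; the protocol text gives 20 µM as final concentration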
Insulin prom inh = TRM-6 insulin promoter activity inhibition; inhibition, % at 2 µM; TRM-6 cells (human fetal islet line), insulin promoter-eGFP reporter, imaging; reporter expression induced with tamoxifen; 130,000 compounds, 0.9% hits;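 active = inhibition above the mean plus 3 SD, with well images judged a real hit on visual review, cut at about 60% in these data, passing the limit was not always enough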
S1P4 antagonist = antagonists of human S1P4 receptor; inhibition, % at 4.98 µM; S1P4-expressing cells, antagonist mode, reporter read-out; 220,000 compounds, 0.26% hits; in the data active = inhibition above about 29%;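 also: 0% = wells stimulated with agonist and 100% = vehicle wells without agonist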
Active calls of the source: *; · = not tested or not shown.

SMILES	EP2 modulator	S1P4 ag	S1P3 antagonist	EP2 antag	Insulin prom inh	S1P4 antagonist
CC(C)(C)N1C(=O)c2ccccc2NC(=O)N1Cc1ccccc1	9.6	3.0	·	11.5	-55.6	-1.4
COCCNC(=O)CSc1cc(-c2ccccc2)c2ccc(OC)cc2n1	63.4*	-2.3	-7.8	11.3	·	-42.5
CCNc1nc(NCC)nc(SCCOC(=O)c2ccccc2)n1	63.3*	-1.0	·	6.3	72.1	-5.7
O=C(NCc1ccco1)c1cc([N+](=O)[O-])cc([N+](=O)[O-])c1	20.2	0.2	-10.0	12.3	66.7*	-3.1
O=C(c1ccc(Cl)cc1[N+](=O)[O-])N(Cc1ccccc1)Cc1ccccc1	42.2	0.1	-5.6	7.6	-38.5	-8.8
C=C(C)Cn1c(N2CCN(c3ccc(OC)cc3)CC2)nc2c1c(=O)n(C)c(=O)n2C	-4.8	3.4	6.5	6.4	·	-24.3
C[N@@+]1(CC[N@+]2(C)CCC[C@@H]2c2cccnc2)CCC[C@@H]1c1cccnc1	25.5	·	·	47.3*	·	·
CC(=O)N(CCCc1ccc(C(C)(C)C)cc1)CCCN(C)C	-34.5	-1.2	9.1	7.3	·	-14.4
Nc1nonc1-c1nc2ccccc2n1Cc1ccc(F)cc1Cl	52.5	-0.7	78.0*	·	-31.2	-12.8
O=C(Nc1cccc([N+](=O)[O-])c1)c1ccncc1	11.7	0.8	-6.1	5.3	38.8	-12.7
CC(C)[C@@H]1OC(=O)C=CC=CC=CC=CC=CC[C@@H](O)[C@H](C)[C@@H](O)C[C@H](O)C[C@H](O)C[C@H](O)C[C@H](O)C[C@H](O)C[C@H](O)C=C[C@@H]1C	-6.4	·	·	48.6*	·	·
CCS(=O)(=O)Nc1ccc(-c2cc(-c3ccccc3)c3cc(C)ccc3n2)cc1	30.2	-0.5	-1.7	4.8	·	18.1
C[C@@H]1CN(C(=O)c2[nH]ncc2Br)[C@H](C)CN1Cc1ccco1	-29.4	·	·	·	·	·
Cc1cc(C)c(S(=O)(=O)/N=C2/C=C(Sc3ncn[nH]3)C(=O)c3ccccc32)cc1C	-80.0	1.5	-10.7	104.4*	-177.8	-0.1
CCN(Cc1ccccc1)C(c1ccc(C)cc1)c1nnnn1C(C)(C)C (stereo unspecified)	61.2*	1.1	·	10.3	16.7	-4.2
CCOC(=O)c1ccc(N=c2sc(C(=O)OC)cc(=O)n2Cc2ccco2)cc1	-8.3	-0.7	-33.9	10.0	·	13.6
CCN(CC)CCN(C(=O)c1ccc(S(=O)(=O)N2CCCCC2)cc1)c1nc2cc3c(cc2s1)OCO3	-5.7	-0.6	-16.1	8.9	75.0*	-8.8
CCN(Cc1ccccc1)C(c1ccc(Cl)cc1)c1nnnn1C(C)(C)C (stereo unspecified)	30.9	0.6	·	3.4	34.1	-5.0
O=C(c1ccccc1)N(Cc1nc2ccccc2c(=O)[nH]1)Cc1cccs1	-9.0	·	·	8.5	·	·
COc1cc(C(=O)NCc2nnc(SCC(=O)Nc3cc(C)on3)o2)cc(OC)c1OC	-0.2	0.4	8.9	14.4	·	-6.2
Cc1cc(C)c(C)c(S(=O)(=O)N2CCN(C)CC2)c1C	-17.4	1.5	-9.0	5.6	-16.7	-1.2
CCC(c1nnnn1C1CCCCC1)N(Cc1ccco1)Cc1cc2c(C)ccc(C)c2[nH]c1=O (stereo unspecified)	76.5*	·	·	12.7	·	·
Cc1cccc(-c2noc(C)c2C(=O)NCCn2ccc(C)n2)c1	-34.3	·	·	4.2	·	·
COc1ccc(S(=O)(=O)Nc2ccc3c(c2)OCO3)cc1C	1.7	-2.3	·	5.9	85.7*	-4.7
CCOc1cc(C)nc(N2CCC(C(=O)NC3CCCCC3)CC2)n1	19.1	·	·	10.2	·	·
SMILES	EP2 modulator	S1P4 ag	S1P3 antagonist	EP2 antag	Insulin prom inh	S1P4 antagonist
O=C(NC(Nc1nc2ccc([N+](=O)[O-])cc2s1)(C(F)(F)F)C(F)(F)F)c1cccnc1	-5.7	0.6	3.0	6.3	-2.9	16.7
COc1cccc(N(CC(=O)N2CCCCC2)S(=O)(=O)c2ccc(C)cc2)c1	7.3	·	·	15.8	·	·
CCC(C)(C)n1nnnc1C(c1cc2cc(C)cc(C)c2[nH]c1=O)N1CCCC(C)C1 (stereo unspecified)	85.8*	·	·	10.3	·	·
Cc1ccc2nc(NCCCO)[nH]c2c1	3.8	-1.9	·	12.2	78.4*	-5.6
O=c1[nH]c(O)c(/C=C2\C=Nc3ccccc32)[nH]1	-59.6	0.1	-0.7	11.9	·	15.1
COCCCNC(=O)c1ccc(Cn2c(=O)c3ccccc3n(Cc3ccccc3C)c2=O)cc1	41.6	0.2	·	1.7	57.1	-11.7
CCOc1ccc(S(=O)(=O)N2CCN(S(=O)(=O)c3ccc(OCC)cc3)C(C)C2)cc1 (stereo unspecified)	23.9	-1.2	70.8*	6.8	-69.6	-1.5
COc1ccc(OCCCC(=O)Nc2cccc(C(C)=O)c2)cc1	-6.3	-1.7	5.6	51.3*	·	2.1
Cc1cc(NC(=O)c2ccccc2Cl)c(C(C)C)cc1O	-1.6	-0.2	·	6.5	-13.8	-9.1
CCOc1ccc2[nH]c(=O)c(CN(Cc3ccc(C)cc3)Cc3nnnn3C(C)(C)CC)cc2c1	19.9	·	·	4.4	·	·
Cc1cccn2cc(-c3ccc(S(=O)(=O)N4CCOCC4)cc3)nc12	2.9	-1.0	-13.9	11.5	·	1.0
COc1ccc2sc(NC(C)=O)nc2c1	11.6	0.3	-13.0	5.6	78.6*	-1.0
O=C(O)C1CCC(=O)N1Cc1ccccc1Cl (stereo unspecified)	12.7	15.1*	8.0	3.1	38.5	-17.4
NC(=S)N/N=C/c1coc2ccc(O)cc2c1=O	-4.0	1.7	0.4	8.0	·	2.7
Cc1ccc(C(=O)Nc2cccc(C(=O)NCc3ccco3)c2)cc1	-23.5	1.1	66.7*	10.8	-7.7	7.9
Cc1sc2ncnc(SCC(=O)Nc3ccccc3-c3ccccc3)c2c1C	83.7*	·	·	5.2	·	·
Cc1[nH]c2ccccc2c1-c1cc(-c2cc(-c3c(C)[nH]c4ccccc34)on2)no1	-23.1	·	·	47.1*	·	·
O=C(Nc1ccc(N2CCN(C(=O)c3ccc(Cl)cc3)CC2)cc1)c1ccc([N+](=O)[O-])o1	-49.6	-1.2	-2.4	120.6*	·	14.0
CC(=O)c1cnc(-c2ccccc2Cl)s1	11.7	0.4	-11.0	7.1	76.9*	2.8
CCOC(=O)c1c(C2COc3ccccc3O2)csc1NC(=O)c1ccccc1 (stereo unspecified)	31.9	-2.9	·	5.4	·	-9.3
COc1ccc(NC(=S)Nc2ccccc2OC)c(OC)c1	-19.2	1.4	5.8	5.6	·	0.9
CCOc1ccc(-c2cc(CCCC(=O)NCCc3ccccc3)no2)cc1	-24.5	-0.5	·	7.5	75.0*	2.2
COc1ccc(OCc2nnc(NC(=O)Nc3cccc(OC)c3)s2)cc1	-77.8	·	·	11.8	·	·
CCc1nn(CC(=O)N(CC)CC)c(=O)c2cc3sc(C)cc3n12	-13.2	·	·	·	·	·
CCn1c(=O)c(C(=O)NCCc2ccccc2)c(O)c2ccccc21	60.7*	1.5	8.8	3.1	0.0	-7.6

Screens from PubChem.
